{
  "source": "PubChem BioAssay (NCI)",
  "note": "This is part of a sample that, as a whole, favours compounds with a hit. Of some 83,000 tested, about 20% had one in any assay.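 Each cell line was grown in a 96-well plate and treated with one concentration of compound for 48 hours. Values below 10 were considered active.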 A number with no mark means an inactive call. Active and inactive are the calls of the source.",
  "data": [
    {"test_system": "K-562 leukemia", "test": "NCI-60 one-dose screen, 48 h (100 = growth as untreated, 0 = no growth, -100 = all killed)", "settings": "10 µM unless noted", "values": [
      {"smiles": "O=C(Nc1ccccc1)Nc1ncnc2c1ncn2-c1ccc(Cl)cc1", "growth": "99.6%"},
      {"smiles": "CC(C)c1ccc(C(=O)Nc2nc3ccc(O)c(CN(C)C)c3s2)cc1", "growth": "1.54% (active)"},
      {"smiles": "Cc1ccc(Nn2c(SCC(=O)Nc3nc(-c4ccccc4)cs3)nc(C)c2C)cc1", "growth": "37.7%"},
      {"smiles": "N#CC(C#N)N=Nc1ccc(Br)cc1", "growth": "12.5%"},
      {"smiles": "CCN1C(=S)N(c2ccccc2)C2C1NN=c1s/c(=C3\\C(=O)N(C(C)C)c4ccccc43)c(=O)n12", "note": "(centres undefined)", "growth": "87.2%"},
      {"smiles": "CSc1nc2ccccc2cc1/C=[N+](\\[O-])c1ccccc1", "growth": "15.1%"},
      {"smiles": "CN1CCN(c2cc(Nc3cc(C4CC4)[nH]n3)nc(Nc3ccc(CC(=O)NCc4cccc(F)c4)cc3)n2)CC1", "growth": "20.7%"},
      {"smiles": "C=CCN=c1sc2c(n1NC(=O)c1cc3ccc1CCc1ccc(cc1)CC3)C(=O)c1ccccc1C2=O", "growth": "-12.3% (active)"},
      {"smiles": "Cn1cc(-c2csc(-c3cn(C(=O)OC(C)(C)C)c4ccc(Br)cc34)n2)c2ccnc(Cl)c21", "growth": "86.9%"},
      {"smiles": "CSc1oc(C)nc1[P+](c1ccccc1)(c1ccccc1)c1ccccc1", "growth": "31%"},
      {"smiles": "C=C1C(=O)O[C@H]2[C@H]1CC/C(Cn1cc(-c3ccccc3)nn1)=C\\CC[C@@]1(C)O[C@@H]21", "growth": "-3.88% (active)"},
      {"smiles": "O=S(=O)(c1ccccc1)n1cc2c(c1)-c1nc(Nc3ncccn3)sc1CC2", "growth": "73.8%"},
      {"smiles": "Cc1[nH]c(C(=O)Nc2ccccc2OC2CCNCC2)c(Cl)c1Cl", "growth": "-2.5% (active)"},
      {"smiles": "COc1ccc(-c2cc(-c3ccc(Cl)cc3)c(C#N)c(=O)n2Cc2ccc(C(=O)Nc3ccccc3N)cc2)cc1", "growth": "46.2%"}
    ]}
  ]
}
